# From the supplement of paper PMC6555819
# System: LXRb:RXRa (NR concentration 270 nM, RXRa partner concentration 90 nM)
# Test: PBM binding z-score (relative to random genomic background probes); higher = stronger binding; sequences stand for … in GC…GCGATTGACAGCGTAGAATGAAGG
# Outline: (§1)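 Probes were double-stranded and carried 34-nt variable regions with direct-repeat seeds, single-nucleotide variants, half-site ablations and random human genomic background sequences, printed on custom Agilent 4×180K protein-binding microarrays. Arrays were incubated 1 h with ligand-free nuclear receptor dimers in PBS pH 7.4, 2% milk, 0.02% Triton X-100, 1 mM DTT, 0.2 mg/mL BSA and 0.4 mg/ml salmon testes DNA. Antibodies against each partner (one per run) detected binding, and scanned fluorescence was regression-normalized. Binding z-scores use the random background probes as reference.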
row,Sequence,PBM binding z-score
1,CGAACGAGGGCATGAGTTCATAGCAAATGCCGAT,1.51
2,GCTTGCAGGCCATTTGGGTCACTCAATGACGGGC,0.146
3,TGTCAAAGTTCAAACGTAACGTAAGTATCCACAC,4.82
4,TAGCCTAGGTCATCCAGGGGCCAGTATAGAAAGC,2.82
5,ATCACTAGGTAACAAGTTCAGTGAAAGAGAGGAC,0.664
6,ACTAGTTGGTCAGCAGAGGTCACACACAATTCGG,4.34
7,CATACAGGGTCAGCTAGGCCAGAGTGGGGACGGC,2.72
8,TCTTGCAGATCAACAGGAGGTTAAGAAAGATCGA,0.679
9,TCTGCTAGGTCAGTTGGTCTGCTAACGAGCTGCC,-0.119
10,TCATATAGGTAAACAGGAGAAAGTCCGTAAGTTA,0.291
11,CGAACGAGCGCATGAGTTGATAGCAAATGCCGAT,-0.865
12,GCTTACGGGTCAAAGGTTTTAGCATGAATAGAAT,4.17
13,ACTTACGGGTCAACGAGGTTATATCACGCGTATA,4.54
14,CGAACGAGGGCATGAGTTGATATCAAATGCCGAT,0.156
15,TCTTGTAGATCAAAGGTTAAGAATGCCGAAGCCT,1.94
16,AGAGCGAGGGCAATGAGTTGATAGCACGGGTGGC,-0.283
17,CTTACAGGGTCAGCTAGGCCAGAGTAGGGACGGC,2.04
18,TCATATACGTAAAGGTGAAAGTCGAACGATATGA,1.44
19,TCTGCTAGGTCAACGATGGTCAGCTGATCTGCTA,1.72
20,TAGCCTAGGTCAGATCGGGCTAGTATACGCTATA,0.639

row,Sequence,PBM binding z-score
1,ATCTCTAGGTAAAAGATCAGTGAATCCCGAGGAT,-0.31
2,TAGCCTAGGTCATGGGCCATTATACCACGCGAAC,2.95
3,TGAATGAGGTTATAAGATCAGAGAACGTTGCAAA,0.897
4,CCTACTGGGCCACGAAAGGTCATTGTTTCAGTGA,4.29
5,CGAACTAGTTCATTGACAGGACAGTGAATAGTAA,0.212
6,CCAGACAGGTGAGAAGGTAACTCATCCTCGATTA,0.16
7,ATCGAAAGTTCGAGGTGAGTATAGAGAAAGGGAA,0.703
8,TTATATAGGTAATACAGGTGAAAGTCGGCATCTA,0.772
9,TCTATTAGTTGAAGGGCAAGCGACGAGTCCGTTT,0.863
10,TCTATTATTTGAAGGGCAACCGACGAGTCCGTTT,1.35
11,TCATATAGGTAAAAAGTGAAAGTCGGTGTGGTAA,0.858
12,TCTTGTAGATCAATAGAGGTTAAGACAGTGCGCT,1.56
13,TCTTGTAGATCAATAGAGGTTATGAAAGTGCGCT,1.68
14,GCGACTGGCGCATCAGCAGGTTACCATAACTTAA,-0.631
15,ATCTCTAGGTAACGATAGTTCAGTGAATGCAAAT,1.33
16,CCGACTGGGGCACGGTTACCATAACGCACAGCCA,-0.211
17,CGAACGAGGGCATGAGTTGATTGCAAATGCCGAT,-0.0625
18,TCTCAGAGGACACGAAGGTCAGAGCTTTCCAGAG,0.974
19,TAGCCAAGGTCATGCGGGCCAGTATAGTGTCGGC,3.87

# System: LXRb homodimer (NR concentration 270 nM)
# Test: as above
# Outline: as §1
row,Sequence,PBM binding z-score
1,CGAACGAGGGCATGAGTTCATAGCAAATGCCGAT,-0.903
2,GCTTGCAGGCCATTTGGGTCACTCAATGACGGGC,-0.138
3,TGTCAAAGTTCAAACGTAACGTAAGTATCCACAC,3
4,TAGCCTAGGTCATCCAGGGGCCAGTATAGAAAGC,0.318
5,ATCACTAGGTAACAAGTTCAGTGAAAGAGAGGAC,0.576
6,ACTAGTTGGTCAGCAGAGGTCACACACAATTCGG,1.39
7,CATACAGGGTCAGCTAGGCCAGAGTGGGGACGGC,0.724
8,TCTTGCAGATCAACAGGAGGTTAAGAAAGATCGA,-0.645
9,TCTGCTAGGTCAGTTGGTCTGCTAACGAGCTGCC,0.334
10,TCATATAGGTAAACAGGAGAAAGTCCGTAAGTTA,-0.116
11,CGAACGAGCGCATGAGTTGATAGCAAATGCCGAT,-1.12
12,GCTTACGGGTCAAAGGTTTTAGCATGAATAGAAT,0.372
13,ACTTACGGGTCAACGAGGTTATATCACGCGTATA,1.09
14,CGAACGAGGGCATGAGTTGATATCAAATGCCGAT,-0.654
15,TCTTGTAGATCAAAGGTTAAGAATGCCGAAGCCT,0.134
16,AGAGCGAGGGCAATGAGTTGATAGCACGGGTGGC,-0.845
17,CTTACAGGGTCAGCTAGGCCAGAGTAGGGACGGC,-0.147
18,TCATATACGTAAAGGTGAAAGTCGAACGATATGA,0.339
19,TCTGCTAGGTCAACGATGGTCAGCTGATCTGCTA,0.146
20,TAGCCTAGGTCAGATCGGGCTAGTATACGCTATA,-0.577

row,Sequence,PBM binding z-score
1,ATCTCTAGGTAAAAGATCAGTGAATCCCGAGGAT,0.167
2,TAGCCTAGGTCATGGGCCATTATACCACGCGAAC,0.468
3,TGAATGAGGTTATAAGATCAGAGAACGTTGCAAA,-0.296
4,CCTACTGGGCCACGAAAGGTCATTGTTTCAGTGA,0.43
5,CGAACTAGTTCATTGACAGGACAGTGAATAGTAA,-0.317
6,CCAGACAGGTGAGAAGGTAACTCATCCTCGATTA,-0.283
7,ATCGAAAGTTCGAGGTGAGTATAGAGAAAGGGAA,-0.225
8,TTATATAGGTAATACAGGTGAAAGTCGGCATCTA,0.539
9,TCTATTAGTTGAAGGGCAAGCGACGAGTCCGTTT,0.193
10,TCTATTATTTGAAGGGCAACCGACGAGTCCGTTT,0.721
11,TCATATAGGTAAAAAGTGAAAGTCGGTGTGGTAA,-0.108
12,TCTTGTAGATCAATAGAGGTTAAGACAGTGCGCT,0.045
13,TCTTGTAGATCAATAGAGGTTATGAAAGTGCGCT,0.325
14,GCGACTGGCGCATCAGCAGGTTACCATAACTTAA,-1.19
15,ATCTCTAGGTAACGATAGTTCAGTGAATGCAAAT,0.408
16,CCGACTGGGGCACGGTTACCATAACGCACAGCCA,-0.878
17,CGAACGAGGGCATGAGTTGATTGCAAATGCCGAT,-0.873
18,TCTCAGAGGACACGAAGGTCAGAGCTTTCCAGAG,-0.749
19,TAGCCAAGGTCATGCGGGCCAGTATAGTGTCGGC,0.499
